Experimental data: PubChem BioAssay
Several values for one entry are separate records, joined by “and”; a condition that tells them apart may be missing. Equal values may be shown once. For part of these data: Entries with a potency or affinity are not part of this list. Activity calls are given as the source filed them.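 Rule for the calls, unless noted: active = compounds whose cell count with miR-34 switched on is under 0.7 times the count with it off; inactive = the rest.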 Peptide text beside a SMILES is read from it.

Key:
[1] = P. berghei load reduction in hepatocytes – cell-based, HepG2, luciferase luminescence, HepG2 viability, primary screen (AID 624349; in the data active = parasite load remaining mostly below about 12%, no sharp cut-off; inactive = mostly above about 10%;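 note: 100% = mean of DMSO negative control wells on the same plate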); settings: P. berghei liver stage in HepG2, luciferase luminescence, concentration not given here; parasite load remaining: stronger effect = lower value; viability: measured here: HepG2 viability without parasites
[2] = molecular target: 6-phosphogluconate dehydrogenase, decarboxylating (Homo sapiens) (UniProt P52209); assay: inhibition of human phosphogluconate dehydrogenase – biochemical, recombinant enzyme, NADPH absorbance, primary screen (AID 1159550;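 active = at least 20% inhibition of 6-phosphogluconate dehydrogenase activity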); settings: recombinant 6PGD, NADPH absorbance 341 nm; at 10 µM; stronger effect = higher value
6-phosphogluconate dehydrogenase, decarboxylating (Homo sapiens), sequence (P52209 whole entry, looked up): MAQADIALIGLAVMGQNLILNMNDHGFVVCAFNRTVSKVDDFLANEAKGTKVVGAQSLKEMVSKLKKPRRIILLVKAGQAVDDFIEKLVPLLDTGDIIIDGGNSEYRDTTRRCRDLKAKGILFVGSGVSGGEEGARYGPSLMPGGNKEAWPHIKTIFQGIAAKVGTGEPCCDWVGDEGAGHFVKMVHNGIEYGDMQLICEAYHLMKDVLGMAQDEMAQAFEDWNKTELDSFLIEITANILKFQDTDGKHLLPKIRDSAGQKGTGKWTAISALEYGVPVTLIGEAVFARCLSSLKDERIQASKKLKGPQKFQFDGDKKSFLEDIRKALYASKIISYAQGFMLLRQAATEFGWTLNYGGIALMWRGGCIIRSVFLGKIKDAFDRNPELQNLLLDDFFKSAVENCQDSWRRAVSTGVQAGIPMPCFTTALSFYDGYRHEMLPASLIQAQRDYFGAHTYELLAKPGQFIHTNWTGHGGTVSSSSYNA

[3] = EMT-state selective cytotoxicity in co-culture – imaging, PC-3E GFP, TEM4-18 mCherry, primary screen (AID 1345086;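 active = compounds killing one labelled cell type while sparing the other, by normalised counts and ratio limits, not self-fluorescent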;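 for all read-outs here: cells exposed to compound for 72 h before imaging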;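 for red/green cell ratio (normalised): normalised mesenchymal count divided by normalised epithelial count so high means epithelial killing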); settings: PC-3E GFP / TEM4-18 mCherry co-culture, imaging cell counts, at 1 µM; for red/green cell ratio (normalised): actives lie on both sides, counts scaled to control wells, 1 = unselective
[4] = molecular target: Mitogen-activated protein kinase 7 (Homo sapiens) (UniProt Q13164); assay: Gal4-ERK5 driven luciferase induction – cell-based, HTS, primary screen (AID 1508626;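 active = luciferase signal above three times the same-plate solvent-only control wells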;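 note: luciferase driven by Gal4-ERK5 fusion binding five Gal4 sites before minimal TATA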); settings: HeLa Gal4-ERK5 transactivation, 18 h, at 5 µM, stronger effect = higher value
Mitogen-activated protein kinase 7 (Homo sapiens), sequence (Q13164 whole entry, looked up, the tested form may be a part): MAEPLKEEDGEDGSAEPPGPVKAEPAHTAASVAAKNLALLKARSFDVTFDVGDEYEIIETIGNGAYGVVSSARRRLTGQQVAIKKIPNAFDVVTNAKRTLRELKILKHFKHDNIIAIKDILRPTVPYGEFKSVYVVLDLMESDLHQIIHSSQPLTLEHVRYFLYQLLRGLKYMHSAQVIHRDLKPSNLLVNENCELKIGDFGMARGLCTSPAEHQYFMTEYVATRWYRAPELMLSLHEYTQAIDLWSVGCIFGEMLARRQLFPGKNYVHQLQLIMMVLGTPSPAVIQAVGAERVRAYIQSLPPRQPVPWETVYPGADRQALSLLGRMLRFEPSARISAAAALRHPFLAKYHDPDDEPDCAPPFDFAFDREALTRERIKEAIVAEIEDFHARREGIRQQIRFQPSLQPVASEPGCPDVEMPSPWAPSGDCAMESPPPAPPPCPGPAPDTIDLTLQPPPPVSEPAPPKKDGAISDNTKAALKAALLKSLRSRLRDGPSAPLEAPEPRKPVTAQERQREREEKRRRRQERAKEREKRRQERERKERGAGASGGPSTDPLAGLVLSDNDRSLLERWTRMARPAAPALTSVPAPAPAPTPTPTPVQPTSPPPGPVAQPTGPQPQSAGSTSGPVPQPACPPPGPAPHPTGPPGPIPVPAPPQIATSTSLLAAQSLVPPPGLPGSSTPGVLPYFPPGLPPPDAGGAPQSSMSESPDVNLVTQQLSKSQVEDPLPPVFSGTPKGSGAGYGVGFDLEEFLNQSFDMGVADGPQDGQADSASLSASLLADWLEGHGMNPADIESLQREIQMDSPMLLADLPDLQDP

[5] = compounds altering circadian rhythm period length – cell-based, LOPAC library, luminescence reporter (AID 2774; call rule not given here;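 note: values are relative to mean of DMSO wells on each plate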); settings: circadian reporter cells, at 7 µM, actives lie on both sides
[6] = viability loss with induced miR-34 in A549 – imaging, A549 dox-inducible miR-34, nuclei and caspase counts, primary screen (AID 1347080); settings: A549 miR-34 inducible, Hoechst nuclei count, 48 h
[7] = blockers of cellular phospholipid synthesis – cell-based, LOPAC library, screen 4, primary screen (AID 1347384; call rule not given here); settings: animal cells, phospholipid biosynthesis inhibition screen; at 10 µM
[8] = galactose survival enhancers in mitochondrial complex I cybrids – cell-based, galactose medium, ATP luminescence, primary screen (AID 1645843;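 active = z-score of at least 1.8 in each of two replicates, scored against plate mean and spread of sample wells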;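 note: positive z means more ATP and so rescue of galactose-driven cybrid death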); settings: complex I mutant cybrid cells, 72 h, stronger effect = higher value
[9] = MELAS cybrid and Rieske KO viability enhancers – cell-based, MELAS cybrids, Rieske KO mouse fibroblasts, CellTiter-Glo, primary screen (AID 1508586;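 active = mean z-score across replicates of 1.96 or higher in either the MELAS or the Rieske mutant cell line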;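 note: z relative to plate mean and SD of compound and empty wells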); settings: low glucose
[10] = molecular target: NAD(+) hydrolase SARM1 (Homo sapiens) (UniProt Q6SZW1); assay: blocking NAD cleavage by SARM1 SAM-TIR – cell lysate, NAD-Glo luminescence (AID 1508614;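 active = compound whose remaining NAD level is above about 45 nM, limit read from the data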;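 note: higher remaining NAD means stronger inhibition of SARM1 NADase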); settings: SAM-TIR HEK293T lysate NADase, at 1 µM, stronger effect = higher value
NAD(+) hydrolase SARM1 (Homo sapiens), sequence (Q6SZW1 whole entry, looked up): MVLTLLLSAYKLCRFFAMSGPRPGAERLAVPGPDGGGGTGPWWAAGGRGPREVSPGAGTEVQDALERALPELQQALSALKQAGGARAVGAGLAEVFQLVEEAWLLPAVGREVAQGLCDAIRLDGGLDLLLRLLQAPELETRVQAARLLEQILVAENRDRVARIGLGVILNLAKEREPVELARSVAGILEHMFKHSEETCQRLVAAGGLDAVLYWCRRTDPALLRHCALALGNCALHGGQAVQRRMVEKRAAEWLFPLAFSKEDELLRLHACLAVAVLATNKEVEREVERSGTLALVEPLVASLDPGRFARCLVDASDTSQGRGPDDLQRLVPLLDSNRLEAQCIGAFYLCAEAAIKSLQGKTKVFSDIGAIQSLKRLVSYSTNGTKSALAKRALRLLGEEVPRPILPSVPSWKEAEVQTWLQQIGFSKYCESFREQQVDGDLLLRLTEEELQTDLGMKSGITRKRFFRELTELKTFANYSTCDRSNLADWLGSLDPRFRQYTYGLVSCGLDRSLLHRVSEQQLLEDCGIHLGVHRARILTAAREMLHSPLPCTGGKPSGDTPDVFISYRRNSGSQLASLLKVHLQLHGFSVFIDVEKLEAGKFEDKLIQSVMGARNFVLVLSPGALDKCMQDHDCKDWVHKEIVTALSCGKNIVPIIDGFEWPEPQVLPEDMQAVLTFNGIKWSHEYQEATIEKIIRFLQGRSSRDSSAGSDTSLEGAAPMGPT

[11] = blockers of polyQ-driven CASP3 activation – cell-based (AID 1583); settings: polyglutamine-induced caspase-3 activation, cell assay; stronger effect = higher value;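 tested at 10 µM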
[12] = yeast 75Q aggregation reduction – 75Q-TubU reporter (AID 1593); settings: Yeast 75Q polyglutamine aggregation reporter
[13] = restoration of touch response, mutant HTT neurons – whole organism, C. elegans mechanosensory neurons, N-terminal huntingtin (AID 1599); settings: C. elegans polyQ-huntingtin mechanosensory neurons, stronger effect = higher value
[14] = blockers of cytochrome c efflux from mitochondria – biochemical, purified mitochondria (AID 1603); settings: stronger effect = lower value;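 note: mouse liver mitochondria challenged with calcium chloride; signal normalized to the plate average as 100%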
[15] = polyglutamine aggregate formation blockers (AID 1604); settings: polyglutamine-induced protein aggregation inhibition assay; stronger effect = higher value; tested at 2.5 µM
[16] = glutamate transport activators, MN-1 cells, MN-1 cell line (AID 1612); settings: MN-1 motor neuron cells, stronger effect = higher value;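 note: tested at 1 µM final; 0% = mean of DMSO vehicle wells on each plate; positive means more glutamate uptake than control and negative means less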
[17] = GFP-Q80 aggregate reduction, neuronal-like cells, cell-based, NGF-treated PC12, GFPQ80 (AID 1614); settings: PC12 NGF-treated GFP-polyQ80 inclusion reduction;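 note: lower means fewer inclusions and 0 means no inclusions at all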
[18] = 75Q-TubH aggregate inhibition, S. cerevisiae, yeast (AID 1616); settings: S. cerevisiae 75Q-TubH polyglutamine aggregation suppression; stronger effect = higher value
[19] = compounds altering viability of human ES cells (AID 493140; call rule not given here;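 note: cells exposed to compounds for four days before counting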); settings: human embryonic stem cell survival screen; stronger effect = higher value
[20] = measured here: epithelial PC-3E GFP cell survival
[21] = measured here: mesenchymal TEM4-18 mCherry cell survival
[22] = stronger effect = lower value, cell number ratio, induced over uninduced
[23] = measured here: relative caspase fold change +Dox/-Dox
[24] = measured here: total cells with miR-34 induction, stronger effect = lower value
[25] = measured here: total cells without miR-34 induction
[26] = MELAS cybrid survival, CellTiter-Glo 48 h, stronger effect = higher value
[27] = Rieske KO mouse fibroblast survival, CellTiter-Glo 72 h

For `COc1cc(/C=C/C(=O)O)ccc1O`, the parasite load remaining [1] was 186% (inactive), the viability [1] was 69.3% and the inhibition [2] was 3.09% (inactive). The red/green cell ratio (normalised) [3] was 1.05 (inactive), the normalised cell number [3, 20] was 1 and the normalised cell number [3, 21] was 1.05. The luciferase signal [4] was 48 AU (inactive).

For `O=C(/C=C/c1ccc(O)cc1)c1ccc(O)cc1O`, the period change [5] was 0.18 h (inactive), the inhibition [2] was -4.78% (inactive) and the red/green cell ratio (normalised) [3] was 1.01 (inactive). The normalised cell number [3, 20] was 0.91, the normalised cell number [3, 21] was 0.91 and the fold change [6, 22] was 1.12 (inactive). For the same compound, the fold change [6, 23] was 0.85, the cell count [6, 24] was 9020 and the cell count [6, 25] was 8080. The outcome [7] was “inactive”, the luciferase signal [4] was 80 AU (inactive) and the z-score [8] was -0.25 (inactive).

For `NC[C@H]1O[C@H](O[C@H]2[C@H](O)[C@@H](O[C@H]3O[C@H](CO)[C@@H](O)[C@H](N)[C@H]3O)[C@H](N)C[C@@H]2N)[C@H](N)C[C@@H]1O`, the parasite load remaining [1] was 155% (inactive) and 39.4% (inactive) and 27.1% (inactive), the viability [1] was 107% and 98% and 71.5% and the inhibition [2] was -0.0775% (inactive). The red/green cell ratio (normalised) [3] was 1.17 (inactive), the normalised cell number [3, 20] was 0.88 and the normalised cell number [3, 21] was 1.03. For the same compound, the fold change [6, 22] was 0.865 (inactive) and 0.994 (inactive) and 0.887 (inactive), the fold change [6, 23] was 1.22 and 2.22 and 1.69 and the cell count [6, 24] was 8760 and 12000 and 9090. For the same compound, the cell count [6, 25] was 10100 and 12100 and 10300, the z-score [9, 26] was 0.333 (inactive) and -0.0714 (inactive) and the z-score [9, 27] was 0.434 and -0.898. The remaining NAD [10] was 22 nM (inactive), the luciferase signal [4] was 84 AU (inactive) and the z-score [8] was 0.605 (inactive).

Compound `CC(=O)N[C@@H](CC(=O)O)C(=O)N[C@@H](CCC(=O)O)C(=O)O` (Ac-Asp-Glu-OH) has an inhibition [11] of 12.9%, a score [12] of 1.12 and a rescue above control [13] of 7.68. It also gave a cytochrome c release ratio [14] of 1.15, an inhibition of aggregation [15] of 1.96% and a glutamate uptake change [16] of 0%. For the same compound, the inclusion score [17] was 2, the aggregation suppression score [18] was 1.06 and the survival [19] was 16.7 (inactive). For the same compound, the inhibition [2] was -7.58% (inactive), the red/green cell ratio (normalised) [3] was 0.86 (inactive) and the normalised cell number [3, 20] was 1.17. For the same compound, the normalised cell number [3, 21] was 1.01, the fold change [6, 22] was 0.963 (inactive) and the fold change [6, 23] was 0.542. For the same compound, the cell count [6, 24] was 8810, the cell count [6, 25] was 9150 and the z-score [8] was -0.67 (inactive).

For `COc1ccc(-c2coc3cc(O)cc(O)c3c2=O)cc1`, the inhibition [11] was -2.46%, the score [12] was 1.27 and the rescue above control [13] was 4. The cytochrome c release ratio [14] was 2.73, the inhibition of aggregation [15] was 22.4% and the glutamate uptake change [16] was 10.2%. For the same compound, the aggregation suppression score [18] was 1.01, the inhibition [2] was 17.9% (inactive) and the red/green cell ratio (normalised) [3] was 0.99 (inactive). For the same compound, the normalised cell number [3, 20] was 1.32, the normalised cell number [3, 21] was 1.3 and the fold change [6, 22] was 0.896 (inactive). For the same compound, the fold change [6, 23] was 0.917, the cell count [6, 24] was 7900 and the cell count [6, 25] was 8810. For the same compound, the z-score [9, 26] was -0.162 (inactive), the z-score [9, 27] was -1.4 and the luciferase signal [4] was 16 AU (inactive).

In the case of `OCC(O)C(O)C(O)CO` (stereo unspecified), the inhibition [2] is reported as -9.83% (inactive), the red/green cell ratio (normalised) [3] is reported as 1.02 (inactive) and 0.91 (inactive) and the normalised cell number [3, 20] is reported as 0.96 and 1.18. For the same compound, the normalised cell number [3, 21] was 0.97 and 1.07, the fold change [6, 22] was 0.884 (inactive) and the fold change [6, 23] was 0.816. The cell count [6, 24] was 9100, the cell count [6, 25] was 10300 and the z-score [9, 26] was -0.33 (inactive). The z-score [9, 27] was 0.446 and the luciferase signal [4] was 36 AU (inactive).
